Experimental findings from PubChem BioAssay (NCI) are described below.

Compounds without any hit were thinned out: in the full panel of roughly 83,000, 20% have a hit.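 Single-dose data. Exposure time 48 hours. Values below 10 considered active.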 Values without a mark were called inactive. Activity calls are given as the source filed them.

Among the test systems are NCI-H23 lung; NCI-H226 lung; NCI-H322M lung; HOP-62 NSCLC; NCI-H460 lung; HOP-92 NSCLC; NCI-H522 lung; A549/ATCC NSCLC; 786-0 renal; COLO 205 colon.
Holding throughout (experiment): NCI-60 one-dose screen, 48 h (100 = growth as untreated, 0 = no growth, -100 = all killed)
Common to all, as to conditions: 10 µM unless noted

Turning to `COc1cc(/C=N/NC(=O)c2ccc(C)nc2)cc(OC)c1OC`, the growth in the assay on NCI-H23 lung was 102%; in the assay with NCI-H226 lung it was 85.1%; in the assay with NCI-H322M lung it was 90.5%; in the assay with HOP-62 NSCLC it was 105%; in the assay with NCI-H460 lung, 103%; in the assay on HOP-92 NSCLC, 90.5%. The growth with NCI-H522 lung is 91.7%; with A549/ATCC NSCLC, 90.9%; in the assay on 786-0 renal it was 34%; in the assay on COLO 205 colon it was 108%.

On to `CCc1nnc(NC(=O)c2nnn(-c3ccccc3)c2-c2ccco2)s1`, for which the growth with NCI-H23 lung is 91.7%; in the assay on NCI-H226 lung, 90.9%; in the assay with NCI-H322M lung, 94.2%; with HOP-62 NSCLC it was 92.9%; with NCI-H460 lung it was 83.7%; with HOP-92 NSCLC, 91.3%. Besides, the growth in the assay on NCI-H522 lung was 90.9%; in the assay on A549/ATCC NSCLC, 96.9%; with 786-0 renal, 105%; with COLO 205 colon, 109%.

For the molecule `NS(=O)(=O)c1ccc(-n2nc(-c3ccc(Cl)cc3)c3ccccc3c2=O)cc1`, the growth in the assay with NCI-H23 lung is 101%; with NCI-H226 lung it was 96.1%; with NCI-H322M lung, 148%; in the assay with HOP-62 NSCLC, 92.6%; in the assay on NCI-H460 lung, 96.3%; with HOP-92 NSCLC it was 80.9%. Also, the growth with NCI-H522 lung is 87.4%; with A549/ATCC NSCLC, 87.5%; with 786-0 renal, 92.7%; in the assay on COLO 205 colon, 111%.

For `Cc1cc(=O)oc2cc(OC(=O)N3CCN(C)CC3)ccc12`, the growth with NCI-H23 lung was 99.6%; in the assay on NCI-H226 lung, 101%; in the assay with NCI-H322M lung it was 105%; in the assay on HOP-62 NSCLC it was 104%; with NCI-H460 lung, 107%; in the assay on HOP-92 NSCLC, 103%. The growth in the assay with NCI-H522 lung is 98.9%; in the assay with A549/ATCC NSCLC it was 103%; in the assay on 786-0 renal it was 108%; in the assay with COLO 205 colon, 116%.

As to `Cc1[nH]c(C(=O)Nc2ccc(C(=O)NCCN)cc2OC(C)C)c(Cl)c1Cl`, the growth in the assay on NCI-H23 lung was 79.5%; in the assay with NCI-H226 lung, 93.5%; with NCI-H322M lung, 53.3%; in the assay on HOP-62 NSCLC it was 59.9%; in the assay with NCI-H460 lung, -55.2% (active); with HOP-92 NSCLC, 29.7%. The growth in the assay on NCI-H522 lung was -6.73% (active); in the assay with A549/ATCC NSCLC, 47.3%; in the assay on 786-0 renal it was 44%; in the assay on COLO 205 colon it was -45.7% (active).

As for `COc1ccc(C(=O)C(C)C)c2ccccc12`, the growth in the assay on NCI-H23 lung is 101%; in the assay on NCI-H226 lung, 105%; with NCI-H322M lung, 117%; in the assay with HOP-62 NSCLC, 99.8%; with NCI-H460 lung, 101%; in the assay on HOP-92 NSCLC it was 83.6%. Besides, the growth is 102% with NCI-H522 lung, 129% in the assay with A549/ATCC NSCLC, 100% in the assay on 786-0 renal and 113% with COLO 205 colon.

With `COc1ccc(-c2nnc(COc3ccc(Cl)cc3Cl)o2)cc1OC`, the growth with NCI-H23 lung is 56.3%; in the assay on NCI-H226 lung, 32.8%; with NCI-H322M lung it was 16.8%; with HOP-62 NSCLC, -1.03% (active); in the assay with NCI-H460 lung, -4.77% (active); in the assay on HOP-92 NSCLC, -32.4% (active). Further, the growth in the assay with NCI-H522 lung was 19.4%; in the assay with A549/ATCC NSCLC it was 9.7% (active); in the assay on 786-0 renal, -70.8% (active); in the assay on COLO 205 colon it was 58.5%.

With `CCC12CCC[N+]3([O-])CCC4(C(=Nc5ccccc54)C(O)(C(=O)OC)C1)C23` (stereo not given), the growth in the assay on NCI-H23 lung is 101%; in the assay on NCI-H226 lung it was 106%; with NCI-H322M lung, 103%; in the assay on HOP-62 NSCLC, 94.5%; in the assay on NCI-H460 lung, 111%; in the assay with HOP-92 NSCLC, 94.4%. The growth with NCI-H522 lung is 115%; in the assay with A549/ATCC NSCLC it was 114%; with 786-0 renal, 106%; with COLO 205 colon it was 118%.

On to `c1cc2nc(-c3cn[nH]c3)c3c(c2cc1-c1cn[nH]c1)C1CCC3C1` (stereo not given), for which the growth in the assay on NCI-H23 lung is 53%; with NCI-H226 lung it was 39.5%; in the assay on NCI-H322M lung, 75%; with HOP-62 NSCLC, 47.8%; in the assay with NCI-H460 lung, 54%; with HOP-92 NSCLC, 28%. The growth in the assay with NCI-H522 lung was 75.1%; in the assay with A549/ATCC NSCLC, 74%; in the assay with 786-0 renal, 81.5%; in the assay with COLO 205 colon it was 90.5%.

`CCOC(=O)c1cn2ncnc(Oc3ccc(NC(=O)NCCN(C)C)c(Cl)c3)c2c1C`: the growth with NCI-H23 lung was 75.5%; in the assay on NCI-H226 lung, 93.2%; in the assay on NCI-H322M lung it was 90.5%; with HOP-62 NSCLC, 95.3%; in the assay on NCI-H460 lung it was 103%; in the assay with HOP-92 NSCLC it was 44.8%. Further, the growth in the assay on NCI-H522 lung was 87.9%; in the assay with A549/ATCC NSCLC, 92.4%; in the assay with 786-0 renal, 76.1%; in the assay with COLO 205 colon, 55.9%.

Consider `CCOc1c(B(O)O)cccc1-c1nc2ccc3[nH]ncc3c2c2c1CCCC2`, for which the growth with NCI-H23 lung was 60.1%; with NCI-H226 lung it was 54.3%; in the assay on NCI-H322M lung, 109%; in the assay with HOP-62 NSCLC, 48.3%; in the assay on NCI-H460 lung, 42.1%; in the assay with HOP-92 NSCLC it was 33.5%. The growth was 55.2% in the assay on NCI-H522 lung, 64.5% with A549/ATCC NSCLC, 47.7% in the assay with 786-0 renal and 48.6% with COLO 205 colon.

As for `C/C(=C(/c1ccccc1)c1ccc(N2C(=O)c3cccc4c(N5CCN(C)CC5)ccc(c34)C2=O)cc1)c1ccccc1`, the growth was 59.7% in the assay with NCI-H23 lung; 69.6% in the assay with NCI-H226 lung; 99.9% in the assay with NCI-H322M lung; 86.1% in the assay on HOP-62 NSCLC; 83.3% in the assay with NCI-H460 lung; 67.4% in the assay on HOP-92 NSCLC. Besides, the growth in the assay on NCI-H522 lung is 81.5%; with A549/ATCC NSCLC it was 71.1%; with 786-0 renal, 87.6%; in the assay with COLO 205 colon, 81.1%.

In the case of `O=C(CS(=O)c1oc(-c2cccs2)nc1S(=O)(=O)c1ccc(Br)cc1)c1ccccc1` (stereo not given), the growth in the assay on NCI-H23 lung is 92.6%; with NCI-H226 lung it was 80.8%; in the assay with NCI-H322M lung, 97.7%; in the assay with HOP-62 NSCLC it was 84.6%; in the assay on NCI-H460 lung, 93.6%; in the assay with HOP-92 NSCLC, 76%. Besides, the growth in the assay with NCI-H522 lung is 81.4%; with A549/ATCC NSCLC it was 96.6%; with 786-0 renal, 98.7%; in the assay on COLO 205 colon, 106%.
